Assay [1] can be described thus: inhibitors of TNFa-induced NFkB p65 translocation, primary screen, imaging, HUVEC, MLSMR starter and 10KST1 sets (AID 438).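 Further: compound added about 3h40 before a 20 min TNFalpha stimulation.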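 On inhibition: signal is the nuclear over cytoplasmic p65 intensity ratio per well.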 The settings on record: HUVEC TNFa-induced p65 nuclear translocation; cell count: measured here: nuclei count (cytotoxicity indicator), at 2.08 µM; inhibition: at 2 µM, stronger effect = higher value, 0% TNFa-plus-vehicle, 100% no-TNFa wells.
Assay [2] in a line: inhibitors of mutant huntingtin aggregation, primary screen, imaging, exon1htt(103Q)mCFP cells, high-content imaging (AID 483;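 active means visual image review flags a hit and inhibition of aggregation exceeds 20%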;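 further: compound exposure lasted 3 days before fixation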;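 on nuclei count: percent of the per-plate median nuclei count of sample wells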). The settings on record: exon1htt(103Q)mCFP cell line, aggregate imaging, at 2 µM; inhibition of aggregation: stronger effect = higher value; nuclei count: measured here: cell count, toxicity.
Assay [3] can be described thus: inhibitors of E-selectin induction by TNFa, primary screen, imaging, HUVEC, immunofluorescence, MLSMR starter and 10KST1 sets (AID 487;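 active means visually confirmed hit in the image check and inhibition above 20%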;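 on inhibition: signal is fraction of cell area covered by stained E-selectin grains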;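 on nuclei count: 100% = median nuclei count of all wells on the same plate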). The settings on record: HUVEC TNFalpha-induced E-selectin immunofluorescence imaging, at 2 µM; inhibition: stronger effect = higher value; nuclei count: measured here: cell number, toxicity.
The target of assay [4] is Voltage-gated potassium channel subunit beta-2 (Rattus norvegicus) (UniProt P62483). Nature of the assay: KvBeta enzyme negative modulators, primary screen, biochemical, NADPH fluorescence (AID 622;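 active means fluorescence slope higher than the sample average by over 3 SD, cut at about -0.22 in these data, passing the limit was not always enough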;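 further: slope of raw intensity against log time taken from 70 to 1610 s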). The settings on record: recombinant KvBeta, 4-cyanobenzaldehyde reduction, at 10 µM, stronger effect = higher value.
Sequence of Voltage-gated potassium channel subunit beta-2 (Rattus norvegicus) (P62483 whole entry, looked up): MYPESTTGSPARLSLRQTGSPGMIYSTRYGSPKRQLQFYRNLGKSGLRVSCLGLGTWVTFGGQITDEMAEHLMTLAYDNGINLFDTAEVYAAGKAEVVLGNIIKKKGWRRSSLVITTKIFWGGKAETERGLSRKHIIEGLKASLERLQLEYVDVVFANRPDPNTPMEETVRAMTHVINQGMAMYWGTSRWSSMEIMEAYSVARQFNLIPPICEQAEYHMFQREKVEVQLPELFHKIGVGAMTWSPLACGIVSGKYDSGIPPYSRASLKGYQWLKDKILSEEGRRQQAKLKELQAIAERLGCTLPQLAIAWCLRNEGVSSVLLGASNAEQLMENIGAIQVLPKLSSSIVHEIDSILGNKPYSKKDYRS
For assay [5] the target is unchanged. Nature of the assay: KvBeta positive modulators, primary screen, biochemical, NADPH fluorescence (AID 623;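 active means NADPH fluorescence slope more negative than the mean of all samples by about 3 SD, 99.7% confidence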;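 further: fluorescence intensity change per second fitted from 20 to 320 s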). The settings on record: Recombinant KvBeta, NADPH fluorescence decrease slope, 10 min; at 10 µM; stronger effect = lower value.
Assay [6] concerns the target Alpha-2C adrenergic receptor (Homo sapiens) (UniProt P18825). Nature of the assay: modulators of alpha2C/GIRK thallium flux, primary screen, cell-based, HEK293 alpha2C/GIRK1/2 (AID 624;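 active means fluorescence slope after compound addition differing from the mean of all screened samples at 99.7% confidence, in either direction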;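 further: slope of fluorescence ratio to pre-addition baseline per second over 15 to 24 s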). The settings on record: thallium flux BTC fluorescence, at 10 µM, actives lie on both sides.
Assay [7] is described as follows: inhibitors of Sendai virus-induced IRF3 signaling, primary screen, TLR/RLR signaling modifier project, cell-based, Sendai virus stimulus, luciferase, 10K MLSCN set (AID 602276;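 active means inhibition at or above 50% at 10 µM; inactive means inhibition below 50%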;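 further: firefly luciferase from ISG56 promoter only with Renilla not read in this screen; 0% = Sendai virus plus DMSO and 100% = medium plus DMSO without virus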). The settings on record: HEK293 RL24 IRF3 luciferase reporter, at 10 µM, stronger effect = higher value.
Assay [8] in a line: inhibitors of poly I:C-induced TLR3 signaling, primary screen, cell-based, poly I:C stimulus, luciferase, 10K MLSCN set (AID 602277;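 active means inhibition of the reporter signal at or above 50%; inactive means inhibition below 50%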). The settings on record: HEK293-TLR3 RL24 IRF3 luciferase reporter, at 10 µM, stronger effect = higher value. (In general: A reporter such as luciferase makes a cellular process visible.)

This is an account of results in PubChem BioAssay.

Activity calls are given as the source filed them.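 How the source made its calls, unless noted: active means inhibition above 20% together with a positive visual image hit; inconclusive means visual image hit but inhibition not above 20%; inactive means no visual image hit.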

By inhibition is commonly meant the change of the read-out against control, counted positive when it falls.

Sequence of Alpha-2C adrenergic receptor (Homo sapiens) (P18825 whole entry, looked up): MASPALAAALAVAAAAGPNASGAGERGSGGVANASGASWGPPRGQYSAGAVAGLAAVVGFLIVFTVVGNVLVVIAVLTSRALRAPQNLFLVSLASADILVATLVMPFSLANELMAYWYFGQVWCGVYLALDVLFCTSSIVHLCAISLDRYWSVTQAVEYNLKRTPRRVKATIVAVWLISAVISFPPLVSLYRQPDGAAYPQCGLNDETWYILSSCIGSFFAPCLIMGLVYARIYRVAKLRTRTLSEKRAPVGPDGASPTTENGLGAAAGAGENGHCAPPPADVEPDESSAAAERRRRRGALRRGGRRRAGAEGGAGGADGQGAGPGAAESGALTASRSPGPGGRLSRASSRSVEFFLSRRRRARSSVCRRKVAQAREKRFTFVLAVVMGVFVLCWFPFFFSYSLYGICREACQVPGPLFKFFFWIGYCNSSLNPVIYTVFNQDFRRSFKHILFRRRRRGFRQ

Turning to `CCc1nnc2sc(-c3cc(-c4ccccc4)nc4ccccc34)nn12`, the cell count in assay [1] was 267. In addition, the inhibition was 5.4% (inactive) in assay [1], 3.3% (inactive) in assay [3], 8.15% (inactive) in assay [7] and 26.8% (inactive) in assay [8]. In addition, in assay [2], the inhibition of aggregation is 7.4% (inactive). Besides, the values for the nuclei count in assay [2] and in assay [3] were 87% and 90.4%, respectively. In assay [4], the fluorescence slope is -0.436 (inactive). The NADPH fluorescence slope in assay [5] was 2.9e-06 (inactive). Also, in assay [6], the slope is 0.00312 (inactive).

With `CCCCn1c(=O)[nH]c(=O)c2c1nc(COc1ccc(C#N)cc1)n2CCC`, in assay [1], the cell count amounted to 337. Moreover, the inhibition in assay [1] is 3.4% (inactive); in assay [3], 32.8% (inactive); in assay [7], 10.1% (inactive); in assay [8], 30.2% (inactive). In assay [2], the inhibition of aggregation is -40.4% (inactive). Moreover, the values for the nuclei count in assay [2] and in assay [3] were 97.4% and 110%, respectively. Besides, the fluorescence slope in assay [4] is -0.538 (inactive). Further, the NADPH fluorescence slope in assay [5] was 6.8e-06 (inactive). The slope in assay [6] is 0.00653 (inactive).

`COc1ccc2nc(NC(=O)c3ccoc3C)sc2c1`: in assay [1], the cell count is 362. Further, the inhibition is 1.4% (inactive) in assay [1], -75.7% (inactive) in assay [3], -30.4% (inactive) in assay [7] and -105% (inactive) in assay [8]. Further, the inhibition of aggregation in assay [2] is -11.6% (inactive). The nuclei count in assay [2] was 106%; in assay [3], 118%. In assay [4], the fluorescence slope is -0.38 (inactive). The NADPH fluorescence slope in assay [5] is -2.2e-05 (inactive). In assay [6], the slope is 0.00322 (inactive).

`Cc1ccc(CCNC(=O)CC2Oc3ccc(C)cc3NC2=O)cc1` (centres undefined): in assay [1], the cell count came to 644. Further, the inhibition was 5.5% (inactive) in assay [1], -33.5% (inactive) in assay [3], -18.4% (inactive) in assay [7] and 2.52% (inactive) in assay [8]. In assay [2], the inhibition of aggregation is -11.9% (inactive). Moreover, the nuclei count worked out at 105% in assay [2] and 124% in assay [3]. For the same molecule, the fluorescence slope in assay [4] was -0.558 (inactive). Besides, the NADPH fluorescence slope in assay [5] is 1.2e-05 (inactive). Moreover, the slope in assay [6] is 0.00676 (inactive).

Turning to `S=c1[nH]nc(Cc2ccccc2)n1Cc1ccco1`, the cell count in assay [1] was determined as 769. Further, the inhibition is -8% (inactive) in assay [1], -2.6% (inactive) in assay [3], 5.02% (inactive) in assay [7] and 9.76% (inactive) in assay [8]. In addition, the inhibition of aggregation in assay [2] is 3% (inactive). Besides, the nuclei count turned out to be 101% in assay [2] and 102% in assay [3]. For the same molecule, in assay [4], the fluorescence slope is -0.499 (inactive). Further, the NADPH fluorescence slope in assay [5] was -7e-05 (inactive). In addition, the slope in assay [6] was 0.00544 (inactive).

Take `O=C(NC12CC3CC(CC(C3)C1)C2)c1cncc(O)c1`: the cell count in assay [1] was 708. Moreover, the inhibition was 13.5% (inactive) in assay [1], -200% (inactive) in assay [3], 7.2% (inactive) in assay [7] and 26.8% (inactive) in assay [8]. In assay [2], the inhibition of aggregation is -6.2% (inactive). For the same molecule, the nuclei count was 102% in assay [2] and 128% in assay [3]. The fluorescence slope in assay [4] was -0.608 (inactive). Moreover, the NADPH fluorescence slope in assay [5] was 5e-06 (inactive). Also, the slope in assay [6] is 0.0069 (inactive).

Take `C=CCn1c(-c2cccs2)nc2nc3ccccc3nc21`: the cell count in assay [1] was found to be 546. Moreover, the inhibition in assay [1] was -5.4% (inactive); in assay [3] it was -77.5% (inactive); in assay [7], -3.42% (inactive); in assay [8], 2.94% (inactive). Moreover, the inhibition of aggregation in assay [2] is -7.5% (inactive). Moreover, the nuclei count in assay [2] was 90.1%; in assay [3] it was 141%. Besides, the fluorescence slope in assay [4] is -0.602 (inactive). For the same molecule, the NADPH fluorescence slope in assay [5] is 4.4e-06 (inactive). In assay [6], the slope was 0.0057 (inactive).

As to `CCCS(=O)(=O)N1CCCC(C(=O)NC(C)c2ccc3c(c2)OCCO3)C1` (centres undefined), in assay [1], the cell count worked out at 719. In addition, the inhibition in assay [1] is -10.9% (inactive); in assay [3] it was -26.6% (inactive); in assay [7] it was 9.72% (inactive); in assay [8], 13.6% (inactive). Further, the inhibition of aggregation in assay [2] was 0.2% (inactive). The nuclei count in assay [2] worked out at 101%; in assay [3] it was 100%. Also, the fluorescence slope in assay [4] is -0.475 (inactive). Moreover, the NADPH fluorescence slope in assay [5] is 1.2e-05 (inactive). Moreover, the slope in assay [6] is 0.00535 (inactive).

For the molecule `COc1ccc(N(CC(=O)Nc2ccc3c(c2)OCO3)S(=O)(=O)c2c(C)nn(C)c2C)cc1`, the cell count in assay [1] worked out at 538. In addition, the inhibition in assay [1] was 11.9% (inactive); in assay [3], -46% (inactive); in assay [7], 10.2% (inactive); in assay [8] it was 17.3% (inactive). Moreover, the inhibition of aggregation in assay [2] was 17.9% (inactive). In addition, the nuclei count in assay [2] is 51%; in assay [3] it was 105%. The fluorescence slope in assay [4] is -0.57 (inactive). Also, the NADPH fluorescence slope in assay [5] is -4.5e-06 (inactive). Further, the slope in assay [6] is 0.00577 (inactive).

Consider `CCOC(=O)C1=C(C)N(C)C(=O)NC1c1cccc(O)c1` (centres undefined), for which, in assay [1], the cell count was found to be 421. The inhibition in assay [1] is 6.4% (inactive); in assay [3] it was -43.5% (inactive); in assay [7] it was 9.66% (inactive); in assay [8], 17.5% (inactive). Further, the inhibition of aggregation in assay [2] is -6.7% (inactive). The nuclei count was 99.3% in assay [2] and 124% in assay [3]. Besides, the fluorescence slope in assay [4] was -0.259 (inactive). The NADPH fluorescence slope in assay [5] was -1.3e-05 (inactive). For the same molecule, in assay [6], the slope was 0.00604 (inactive).

For the molecule `COc1cccc(N(C(C)=O)c2nc(C)cc(C)c2C#N)c1`, the cell count in assay [1] was 278. Also, the inhibition is 13.4% (inactive) in assay [1], -47.7% (inactive) in assay [3], 17.6% (inactive) in assay [7] and 28.7% (inactive) in assay [8]. Further, in assay [2], the inhibition of aggregation was -28.3% (inactive). In addition, the nuclei count in assay [2] amounted to 113%; in assay [3], 102%. Also, the fluorescence slope in assay [4] was -0.557 (inactive). Also, the NADPH fluorescence slope in assay [5] was -1.8e-05 (inactive). The slope in assay [6] is 0.00529 (inactive).

Take `COCCN(CC(=O)NCc1ccccc1)C(=O)CCC(=O)Nc1ccccn1`: the cell count in assay [1] turned out to be 663. The inhibition in assay [1] was -4.4% (inactive); in assay [3] it was 38.3% (inactive); in assay [7], 19.1% (inactive); in assay [8], 19.4% (inactive). Besides, the inhibition of aggregation in assay [2] is 6.3% (inactive). In addition, the results for the nuclei count in assay [2] and in assay [3] were 86% and 117%, respectively. The fluorescence slope in assay [4] is -0.506 (inactive). For the same molecule, the NADPH fluorescence slope in assay [5] was -2.7e-05 (inactive). Moreover, in assay [6], the slope is 0.00555 (inactive).

For `C=CCN1C(=O)CS/C1=C(\C#N)S(=O)(=O)c1ccc(C)cc1`, the cell count in assay [1] came out at 585. The inhibition is 13.3% (inactive) in assay [1], -75.5% (inactive) in assay [3], 20% (inactive) in assay [7] and 28.5% (inactive) in assay [8]. Also, the inhibition of aggregation in assay [2] was -5.1% (inactive). The values for the nuclei count in assay [2] and in assay [3] were 108% and 104%, respectively. In addition, the fluorescence slope in assay [4] was -0.481 (inactive). For the same molecule, in assay [5], the NADPH fluorescence slope is -4.8e-05 (inactive). Moreover, the slope in assay [6] is 0.00449 (inactive).

As to `CCN(CC)C(=O)C1CCCc2c1[nH]c1ccc(Cl)cc21` (centres undefined), in assay [1], the cell count is 674. Further, the inhibition in assay [1] is -18.9% (inactive); in assay [3], -47.8% (inactive); in assay [7] it was -47.5% (inactive); in assay [8], -12.1% (inactive). Also, the inhibition of aggregation in assay [2] was -0.9% (inactive). In addition, the nuclei count in assay [2] amounted to 109%; in assay [3], 104%. In assay [4], the fluorescence slope is -0.539 (inactive). Besides, in assay [5], the NADPH fluorescence slope is -3.5e-05 (inactive). Moreover, the slope in assay [6] is 0.00741 (inactive).
